Assay: enhancers of NK cell killing of ovarian tumor cells, primary screen, imaging, OVCAR3, primary NK cells, calcein-AM imaging (AID 1508625);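 note: compound given to NK cells 16 h before adding targets at 1.5 to 1 ratio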
Conditions: OVCAR3 lysis by primary NK cells, at 5 µM; z-score: measured here: robust Z-score, single-point normalisation

SMILES | corrected activity, negative = more killing [%] | z-score
COc1ccc(OC(C)C(=O)Nc2ccc(Br)cc2)cc1 (centres undefined) | -7.07 | -2.19
COc1ccc(CNC(=O)CSc2nc3cc(C(F)(F)F)ccc3s2)cc1 | -4.55 | -2.53
Cc1ccc(C(=O)Nc2ccc3nn(-c4cccc(Cl)c4)nc3c2)cc1[N+](=O)[O-] | -0.361 | -0.128
CCOC(=O)CCN1C(=O)C(=Cc2cccc(OC)c2)SC1=S | -4.87 | -1.55
CCOc1ccccc1C=Nc1ccc(Cl)cc1Cl | -4.37 | -1.86
COCCNCCCOc1cccc(Br)c1 | -1.7 | -0.634
Cc1c(N=Cc2c[nH]c3ccccc23)cccc1[N+](=O)[O-] | -2.05 | -0.872
COc1ccc(NC(=O)c2coc(=O)c3ccccc23)cc1Cl | -3.91 | -1.24
O=C1CC(c2ccc(Cl)cc2)CC2=C1C(c1cccc(F)c1)Nc1ccccc1N2 (centres undefined) | -9.53 | -2.95
O=C1C(=Cc2ccccc2)SC(=S)N1C1CCS(=O)(=O)C1 (centres undefined) | -2.25 | -0.887
CCc1cccc(NC(=O)CN(C)S(=O)(=O)c2cccs2)c1 | -4.79 | -1.36
Clc1ccc(OCCN2CCc3ccccc3C2)cc1 | -1.86 | -1.03
CN1CCc2c(sc3c2C(=O)NC(c2cccc(OCc4ccccc4)c2)N3)C1 (centres undefined) | -3.2 | -0.991
CC1CCC2C(=O)N(c3ccc(NCCc4ccccn4)c([N+](=O)[O-])c3)C(=O)C2C1 (centres undefined) | -4.66 | -1.69
CC(C)NCCCCOc1ccccc1-c1ccccc1 | 1.68 | 0.626
Cc1ccc(N2CC(C(=O)Nc3cccc(C)n3)CC2=O)cc1 (centres undefined) | -3 | -1.13
CC(=NNC(=S)Nc1cccc(C)c1)c1cccc(N)c1 | -5.28 | -2.08

Source: PubChem BioAssay AID1508625 (Wald Lab, School of Medicine, Case Western Reserve …, 2021)
